Experimental data taken from PubChem BioAssay AID463173 (ICCB-Longwood Screening Facility, Harvard Medical School, 2010).
About 4,300 (8.3%) of roughly 52,000 compounds were called active. The list comes from a sample in which actives are over-represented; it also holds similar structures and randomly drawn compounds. A number with no mark means an inactive call. No stated cut-off is given here; in the data, active means survival mostly below about 52% (no sharp cut-off); inactive means mostly above about 56%.

Test system: DeltatarO mutant
Assay: growth inhibition of S. aureus wild type versus tarO mutant, primary screen, teichoic acid synthesis inhibitors, RN4220, OD600 (AID 463173)
Conditions: OD600, 18 h, stronger effect = lower value, screened at 18.75 µg/mL (by protocol)

Compound	survival
Cc1c(Cl)cccc1NC(=O)CCn1nc(C)c2c(C)n(-c3ccccc3)nc2c1=O	92%
CN(Cc1ccccc1)S(=O)(=O)c1nnc(NC(=O)c2cccc(Cl)c2)s1	1% (active)
Cc1cccc(CSc2nc(-c3cccs3)ccc2C#N)c1	18% (active)
Cc1cccc(N2CCN(CC(=O)NCc3cccs3)CC2)c1C	101%
CCn1c(=O)c2cc(C(=O)NCCCN(C)Cc3ccccc3)sc2c2ccccc21	106%
CCOc1ccc(CC(=O)Nc2c(C(=O)c3ccc(F)cc3)oc3ccccc23)cc1OCC	42% (active)
CCOC(=O)c1c(-c2ccccc2)csc1NC(=O)c1cc(-c2cccc(Cl)c2)on1	59%
Cc1ccc(CN(CC(=O)NC2CCCC2)C(=O)CSc2nnc(COc3ccccc3)o2)cc1	80%
Cc1c(C(=O)N2CCOCC2)sc(NC(=O)c2ccc3c(c2)OCO3)c1C#N	90%
Cc1cc(C)n(-c2nc3ccccc3nc2N2CCN(c3cccc(C(F)(F)F)c3)CC2)n1	91%
O=C(Cn1c(=O)nc(-c2ccccc2)c2ccccc21)Nc1cccc(C(F)(F)F)c1	104%
COc1ccc(-c2nc3scc(CCNC(=O)Cc4ccc(F)cc4)n3n2)cc1	95%
COc1ccc(-c2nc3n(c2NC(C)(C)C)CCN(C(=O)Cc2ccccc2F)C3)cc1	88%
CCOc1ccc(NC(=O)CSc2nc3c(oc4ccccc43)c(=O)n2-c2ccccc2C)cc1	79%
Cn1nnnc1SCCCNCc1ccccc1OCc1ccc(F)cc1	57% (active)
Cc1ccc2sc(NC(=O)c3ccc4c(c3)OCCO4)nc2c1C	92%
Cc1ccc(-n2c(SCC(=O)c3ccccc3)nc3c([nH]c4ccccc43)c2=O)cc1	-5% (active)
COc1ccc(C(NC(C)=O)c2ccc(OC)cc2)cc1	77%
O=C(CSc1nnc(-c2ccc3c(c2)OCO3)o1)Oc1ccccc1	87%
COc1cccc(N2CCN(C(=O)c3nn(C)c4c3CSc3ccc(C)cc3-4)CC2)c1	117%
CCOc1ccc(CCNC(=O)c2cn(C)c3ccc(S(=O)(=O)N4CCOCC4)cc3c2=O)cc1OCC	56% (active)
Fc1ccccc1N1CCN(c2ncnc3onc(-c4ccc(Cl)cc4)c23)CC1	54% (active)
COc1cc(CSc2ncc(CO)n2Cc2ccc(C)cc2)cc(OC)c1	92%
CCCC(CCC)C(=O)Nc1cccc(-c2cn3cccnc3n2)c1	83%

Compound	survival
CCc1ccc(NC(=O)c2ccc(Cn3nc(N4CCN(c5ccccc5)CC4)ccc3=O)o2)cc1	83%
CCCn1c(CCCNC(=O)c2ccccc2OC)nc2ccccc21	111%
O=C(N/N=C1/CSC(=O)N1Cc1cccs1)c1cccs1	75%
Cc1ccc(NC(=O)CSc2nc3c(sc4ccccc43)c(=O)n2CCCC(=O)NC2CCCC2)cc1C	87%
CC(=O)c1cccc(NC(=O)CN2C=NS(=O)(=O)c3ccc(C)cc32)c1	89%
Cc1cccn2c(=O)cc(CSc3nnc(NC(=O)COc4ccc(F)cc4)s3)nc12	-2% (active)
Cc1ccc(NC(=O)CCCn2c(=O)c3cccn3c3ccccc32)c(C)c1	49%
COc1ccc(C2CC(c3c(O)n(C4CCCCC4)c(=O)[nH]c3=O)=Nc3ccccc3S2)cc1 (centres undefined)	48%
Cc1ccc(-n2ncc3c(NCC(C)C)ncnc32)c(C)c1	37% (active)
Cc1cc(C)c(NC(=O)Cn2c(=O)n(-c3cccc(C(F)(F)F)c3)c(=O)c3c(C)c(C)sc32)c(C)c1	92%
Cc1ccc(NC(=O)CCN2C(=O)c3ccccc3Sc3ncccc32)cc1	66%
Cc1ccccc1C(=O)Nc1nnc(S(=O)(=O)N(C)c2ccc(Cl)cc2)s1	30% (active)
Cc1cccc(CNC(=O)c2cnc3sc(N4CCCCCC4)nn3c2=O)c1	99%
CCC(=O)Nc1cccc(-c2nc3ccccc3[nH]2)c1C	94%
CC(=O)c1ccc(NC(=O)C2CCCN(S(=O)(=O)c3ccc4c(c3)CCCN4C(C)=O)C2)cc1 (centres undefined)	93%
Cc1ccc(-c2cc(-c3coc4ccc(Cl)cc4c3=O)c3c(n2)-c2ccccc2OC3)cc1	77%
C=CCn1c(C(=O)OCC)cc2oc(C)cc21	119%
COC(=O)C1=C(C)NC(=O)CC1c1ccccc1 (centres undefined)	105%
COc1ccc(N2CCN(c3csc4ccccc4c3=O)CC2)cc1	81%
CCOc1ccccc1CNC(=O)CCCn1c(=O)c2cccn2c2ccc(F)cc21	33% (active)
CC(=O)N1CCc2cc(CNC(=O)Cc3ccc(F)cc3)ccc21	94%
CCc1ccccc1NC(=O)c1noc2c1CC(C(C)(C)C)CC2 (centres undefined)	-6% (active)
CCOC(=O)c1ccccc1NC(=O)CN1C(=O)CC(c2ccccc2)Sc2ccccc21 (centres undefined)	92%
COc1ccc2c(c1)-c1nc(NC(=O)c3ccc(C)cc3)sc1CC2	5% (active)

Compound	survival
CCOC(=O)c1c(C)[nH]c(C)c1S(=O)(=O)N(C)CC(=O)Nc1ccc(C)cc1C	95%
CCn1c(SCc2ccccc2C)nc(=O)c2c(C(=O)OC)cc(C3CC3)nc21	71%
Cc1cccc(NC(=O)CSc2cn(CC(=O)N3CCOCC3)c3ccccc23)c1C	64%
CC1=C(C)NC(=S)SC1	101%
COc1ccc(CNC(=O)CCc2nc3cccnc3n2Cc2ccccc2)cc1	120%
Cc1ccc(Nc2nc(N)nc(CSc3nc4ccccc4s3)n2)cc1	25% (active)
Cc1ccc(CN2C(=O)c3ccccc3Sc3ccc(C(=O)NCc4ccco4)cc32)cc1	81%
Cc1ccc(S(=O)(=O)N2CCCc3cc(NS(=O)(=O)c4ccc(C)c(C)c4)ccc32)cc1	67%
Cc1cc(=O)n(Cc2cccc(Cl)c2)c2c1c(C)nn2C	102%
CCc1nn(CC(=O)NCc2ccco2)c(=O)c2cc3cc(F)ccc3n12	104%
CCCOc1ccc(C2C(=O)N(C3CCCCCC3)CC(=O)N2CCC)cc1OC (centres undefined)	-4% (active)
COC(=O)c1ccc(NC(=O)CC2C(=O)N(c3cccc(OC)c3)C(=O)N2C(C)C)cc1 (centres undefined)	88%
CSc1ncc(C(=O)NCc2ccccc2F)c(-c2ccccc2)n1	112%
O=C(CSc1ncc2c(n1)-c1cc(Cl)ccc1N(Cc1ccccc1)S2(=O)=O)NCCc1ccccc1	89%
CCOc1ccc(NC(=O)c2cc(S(=O)(=O)NC3CCCC3)ccc2F)cc1	86%
Brc1ccc(-c2cc(-c3ccccc3)no2)cc1	74%
Cc1ccc(NC(=O)c2c(NC(=O)C(F)(F)F)sc3c2CCCCC3)cc1	-5% (active)
COc1ccc(NCc2nnc3n2CCCCC3)c(OC)c1	100%
O=C(N=Nc1c(O)[nH]c2ccccc12)C1C2CCCCC21 (centres undefined)	95%
CSc1nnc2[nH]c(=O)cc(C)n12	69%
CC1CCN(C(=O)Cn2c(=O)n(CCCCCC(=O)NCc3ccccc3Cl)c(=O)c3sccc32)CC1	69%
COc1cc(OC)cc(C(=O)NCC(c2cccs2)S(=O)(=O)c2ccc(F)c(C)c2)c1 (centres undefined)	100%
COc1cccc(-c2nc3c(C#N)c[nH]n3c2NC2CCCCC2)c1	72%
CCOc1ccc(NCc2cccn2-c2nnc(N3CCC(C(=O)NC(C)c4ccccc4)CC3)s2)cc1 (centres undefined)	74%

Compound	survival
COc1ccc(C)c2sc(N(Cc3cccnc3)C(=O)COc3ccccc3)nc12	85%
Cc1cccc(C(=O)Nc2sc3c(c2C(=O)N2CCCCC2)CCC(C)C3)c1 (centres undefined)	-6% (active)
CN(C)S(=O)(=O)c1ccc(C(=O)NCCSc2c(-c3ccccc3)[nH]c3ccccc23)cc1	68%
COc1cccc2c1cc1c(=O)n(CC(=O)N3CCN(c4cc(Cl)ccc4C)CC3)nc(C)n12	74%
CN(C(=O)c1nn(C)c2c1CS(=O)(=O)c1ccccc1-2)c1cccc(Cl)c1	64%
Cc1ccc(C(=O)/C=C/c2cn(CC(O)CN3CCCCCC3)c3ccccc23)cc1 (centres undefined)	12% (active)
CCn1cnc2cc(NCc3ccc(N(C)C)cc3)ccc21	72%
CCOC(=O)c1ccc(NC(=O)Cn2nnc(-c3ccc(C(F)(F)F)cc3)n2)cc1	87%
CC(CNC(=O)c1ccc(Cn2c(SCc3ccccc3)nc3cccnc32)cc1)c1ccccc1 (centres undefined)	69%
CCOc1ccc(C(=O)N2CC(=O)Nc3ccc(F)cc3C2c2ccc(F)cc2)cc1 (centres undefined)	148%
Cc1ccc(C)c(N2CCN(C3=C(c4ccccc4)C(=O)c4ccccc43)CC2)c1	100%
COc1ccc(O)c(-c2cn[nH]c2-c2cccs2)c1	89%
Cc1nn(CCCC(=O)Nc2ccccc2C(F)(F)F)c(=O)c2c1sc1ccccc12	74%
COc1ccc(NC(=O)CN2C(=O)CCn3nc(-c4cccn4C)cc32)cc1	81%
COc1ccc(NC(=O)CN2C(=O)C(c3ccccc3)=NC23CCC(C)CC3)cc1Cl (centres undefined)	73%
CC(Nc1ccc(-c2nc(-c3ccncc3)no2)cc1[N+](=O)[O-])c1ccccc1 (centres undefined)	42% (active)
COc1ccccc1CNc1nc(-c2ccco2)nn1S(C)(=O)=O	70%
Cc1ccc(CNC(=O)c2ccc3oc(=O)n(Cc4ccccc4)c3c2)cc1	64%
CCOC(=O)c1cnc2c(C)cc(C)cc2c1Nc1ccc(OCc2ccccc2)cc1	17% (active)
COc1ccc(-c2cc(C)nc3c(-c4ccc(OC)c(OC)c4)c(C)nn23)cc1	63%
O=C(CSc1nc2ncccc2o1)Nc1cccc(C(F)(F)F)c1	-1% (active)
CCOc1ccc(Br)cc1C1NC(=O)c2c(sc3c2CCN(C)C3)N1 (centres undefined)	60%
